A selection: hits, their analogues and other compounds. The true share with any hit is near 12%.
Shiga toxin inh: inhibitors of Shiga toxin in Vero cells; 290,000 tested, 9.2% active; Vero cells, Shiga toxin protein synthesis inhibition reporter; inhibition, % at 38.7 µM; in the data active = inhibition mostly above about 28%, no sharp cut-off; inactive = mostly below about 43%; also: 0% is about no effect
Cycloheximide cs: counter-screen hit for Shiga toxin inhibitors, cycloheximide; cell reporter, cycloheximide protein synthesis inhibition counterscreen; 300,000 tested, 12% active; max response, %; in the data active = max response mostly above about 13%, no sharp cut-off; inactive = mostly below about 14%; also: read at 38.3 µM for the half of the compounds with a filed dose; 0% is about no effect
NS1 inh: blocks influenza NS1 protein function; Potency, µM (doses to about 46.1 µM), for inactives: at the top dose activity, positive = more growth; 270,000 tested, 0.4% active; AID 2326; also: potency is read from the fitted curve at half-maximal effect; actives are rising curves; nearly all actives have a fitted effect of over 50% in size
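Compounds were scored for reversing the slow growth caused by influenza A NS1 in S. cerevisiae, measured by optical density at 600 nm. Assay medium contained 2% galactose at pH 6.0; NS1-free yeast of the same strain were the positive control.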
SARS PLpro yeast: SARS-CoV PLP inhibition in yeast. Potency, µM (series often up to 32.9 µM), for inactives: at the top dose activity, positive = growth rescue, usual class: activators. S. cerevisiae expressing SARS-CoV PLpro, growth rescue. 330,000 tested, 0.19% active. AID 485353; also: potency is read from the fitted curve at half-maximal effect; 0% is about no effect; nearly all actives have a fitted effect of over 55% in size
Starred values were filed as active, the others as inactive; ? = inconclusive; . = no result given; + = active, no number. Unless noted, calls follow the shape of the full dose curve.

SMILES	Shiga toxin inh	Cycloheximide cs	NS1 inh	SARS PLpro yeast
CCN(CC)CCN1C(=O)C(O)=C(C(=O)c2cccs2)C1c1ccc(C)o1 (centres undefined)	27*	22*	-3%	-1%
CCN1C(=O)C(C(=O)Nc2ccc(OC)cc2)C2CC1(C)Oc1ccccc12 (centres undefined)	46*	14	-39%	-4%
CCOc1cc(/C=N/Nc2cccc(C(=O)O)c2)ccc1OC(=O)c1ccccc1	186*	61*	9%	0%
COc1ccccc1OCCn1cc(C=O)c2ccccc21	6	-3	25%	10%
CN(CCc1ccccn1)C(=S)NC(=O)c1ccco1	-19	-3	.	0%
S=c1nc(-c2ccccc2)[nH]c2ccc(Br)cc12	24	1	-1%	0%
CC(C)(C)c1ccc(C(=O)c2c[nH]c(C(=O)NCC3CCCO3)c2)cc1 (centres undefined)	22	22*	12%	-8%
Fc1ccc2nc3[nH]c4ccccc4c3nc2c1	62*	44*	-31%	-15%
CCC(C)C(NC(=O)c1ccccc1NC(=O)c1ccc(C)cc1)C(=O)O (centres undefined)	94*	55*	.	0%
COc1ccccc1CCCNC(=O)C1CCC(=O)N(Cc2ccccc2F)C1 (centres undefined)	100*	41*	-6%	3%
COc1cc2c(cc1NC(=O)C(C)OC(=O)C1CC(=O)N(Cc3ccco3)C1)oc1ccccc12 (centres undefined)	73	38*	-113%	-1%
CC(C)C1Cc2c(sc3c2c(=O)n(-c2ccccc2)c2n[nH]c(=S)n32)CO1 (centres undefined)	-3	-3	3%	-3%
CCN1CC(O)=C(c2nc3ccccc3s2)C1=N	27	24*	-12%	-10%
COc1cccc(C(=O)OCC(=O)c2c[nH]c3ccccc23)c1O	93*	34*	11%	1%
CCOC(=O)/C=C(\C)Sc1cc(O)c2ccccc2c1O	59*	31*	-80%	-7%
NC(=O)CC(NC(=O)Cc1cccc2ccccc12)c1ccc(NC2CC3CCC2C3)c([N+](=O)[O-])c1 (centres undefined)	-2	-3	19%	-5%
CCOC(=O)Cc1cc(=O)n2[nH]cc(-c3ccc(Cl)cc3)c2n1	-4	10	10%	1%
CC(=O)c1c(NCCc2ccccc2)nc(=S)n(-c2ccccc2)c1C	-4	9	.	1%
CCOC(=O)c1c(C)c(C(=O)Nc2cc(F)ccc2F)c(C)n1C	-4	-3	0%	?
O=C(CCNS(=O)(=O)c1c(Cl)cccc1Cl)OCC(=O)c1ccccc1F	+	11	0%	3%
O=C(Cc1ccccc1)Nc1ccc(NC(=O)c2ccco2)cc1Cl	32	12	?	2%
Cc1ccc2c(c1)sc(-c1ccc(N(C)C)cc1)[n+]2C	+	77*	-72%	-13%
O=C(NC(=S)NCCc1ccccn1)c1ccco1	26	23*	-5%	1%
CC1CCCN(CCOCCOc2ccc(Br)cc2Cl)C1 (centres undefined)	-11	-2	-18%	-17%
CC(=O)c1ccc(OCc2cc(C(=O)NC(C)Cc3ccccn3)no2)cc1 (centres undefined)	-4	1	3%	-6%
SMILES	Shiga toxin inh	Cycloheximide cs	NS1 inh	SARS PLpro yeast
CC(=O)N1N=C(c2ccccc2)CC1c1ccccc1[N+](=O)[O-] (centres undefined)	-6	14	-1%	18%
CCC1=C2CC[C@H]3C(=O)N(CC(=O)OC)C(=O)[C@H]3[C@H]2[C@@]2(C)C(=NCC(=O)OC)OC(=O)N2C1=O	9	3	1%	0%
O=[N+]([O-])c1cccc2ccc(/C=C/c3ccc(Cl)cc3)nc12	137*	45*	?	-13%
CCOC(=O)Nc1ccc(S(=O)(=O)N2CCC(C)CC2)cc1	-12	-3	-5%	-1%
CCOC(=O)/C(N=Nc1ccc2c(c1)OCO2)=C(\C)O	92*	51*	.	1%
CCCCOc1ccc(C(=O)Oc2cccnc2)cc1	9	1	-6%	0%
Nc1ccc(O)cc1C(=O)OCC(=O)c1ccc(C2CCCCC2)cc1	145*	61*	10%	4%
O=C(O/N=C1\CCCc2ccccc21)c1ccc(F)cc1	21*	16*	-3%	-3%
CC(C)Cc1nnc(NC(=O)CCN2C(=O)c3ccccc3C2=O)s1	-20	-6	-2%	-3%
CC1CCN(C(=O)CSc2nc3ncccc3[nH]2)CC1	28	20*	-16%	0%
COCC1CCCCN1C(=O)c1cccc(OC2CCN(C(=O)C3CC3)CC2)c1 (centres undefined)	81*	50*	24%	4%
COc1cc2[nH]c(C(=O)NCC3CCCO3)cc2c(OC)c1OC (centres undefined)	-17	-5	-4%	1%
CCOc1ccc(N(CC(=O)NC2CCCCC2)C(=O)CCCC(=O)Nc2ccccn2)cc1	-6	1	-14%	-4%
Cc1ccc(C(=O)CCNc2ccc(F)c(Cl)c2)o1	3	-2	-20%	-5%
FC(F)(F)c1ccc(/C=N/n2c(C3CCCCC3)n[nH]c2=S)cc1	-4	2	4%	-2%
CC(C)NCCCCOc1ccc(Br)cc1Cl	10	8	-2%	0%
Cc1nc2c(ccc3nc(NC(=O)C(c4ccccc4)c4ccccc4)sc32)s1	-11	-2	10%	-17%
Cc1ccc(C2C(C#N)=C(N)Oc3n[nH]c(C)c32)cc1 (centres undefined)	-8	-4	-31%	2%
Cc1cccc(NC(=S)NC(=O)c2ccco2)c1C	14	32	-1%	1%
Nc1ccc(S(=O)(=O)NCCS(=O)(=O)O)cc1	.	.	0%	.
Cn1c(SCc2nc3ccccc3n2CCO)nc2ccccc21	-11	-5	-4%	-3%
CSc1cccc(NC(=O)c2ccc(Cl)nc2)c1	61*	40*	-32%	-4%
O=C(c1cccs1)N1CCN=C1SCc1ccccc1F	19	6	.	1%
O=C(O)C(Cc1ccccc1)NC(=O)C(c1ccccc1)c1ccccc1 (centres undefined)	-7	-2	12%	0%
COc1ccc(C(=O)Nc2cccc(C(=O)NCc3ccccc3)c2)cc1	16	18	-4%	-1%
SMILES	Shiga toxin inh	Cycloheximide cs	NS1 inh	SARS PLpro yeast
CCN(CC)c1ccc(S(=O)(=O)N2CCOCC2)cc1NC(=O)CSc1n[nH]c(N)n1	44*	45*	2%	1%
CC(C)Cc1cc(C(=O)NCc2cccnc2)no1	13	25*	-92%	-3%
O=C(O)Cc1csc(NC(=O)c2ccco2)n1	-2	7	7%	3%
O=[N+]([O-])c1cccc(/C=N\N2CCN(Cc3ccccc3Cl)CC2)c1	20	16*	-3%	22%
O=C(NNC(=O)c1ccc2nonc2c1)Nc1ccc(Cl)cc1	-14	-2	4%	1%
COc1ccc(C(=O)c2c[nH]c(C(=O)NCC3CCCO3)c2)cc1 (centres undefined)	28	21*	5%	-9%
CCCCON1C(=O)c2cccc3cccc(c23)C1=O	41*	15*	-16%	-6%
O=C(NCc1ccccc1)C(c1ccc(O)cc1)N(C(=O)c1cnccn1)c1ccccc1 (centres undefined)	-7	-3	11%	2%
O=C(N/N=C/c1ccsc1)c1ccccn1	70*	28*	0%	-2%
CCCc1c(C(=O)N/N=C/c2cccc(OCc3ccc(F)cc3)c2)nnn1-c1nonc1N	-12	1	-9%	-2%
CCCc1ncc(C(O)(c2ccccc2)c2ccccc2)n1C	-5	-4	.	1%
S=C(NC1CCCCC1)N1CCc2ccccc2C1	+	38*	-21%	-42%
O=[N+]([O-])c1ccc(C23CC4CC(CC(O)(C4)C2)C3)cc1	63*	39*	-9%	?

Assay outcomes as filed in PubChem BioAssay.
